# Measurements published in ChEMBL document CHEMBL3988442, “University of Dundee, Small-Polar-MMV Screening Library” (2021).
# Experiments:
# [1] = biological target: T1, Aspartate--tRNA(Asp/Asn) ligase (Mycobacterium tuberculosis (strain ATCC 25618 / H37Rv)) (UniProt P9WFW3); assay: Assay for Asp RNA synthetase-1 from Mycobacterium tuberculosis; assay type: functional; design: scale not given: direction of the effect not stated beside the values; conditions: 30 µM; note: in the data most compounds retested in dose-response had high values
# T1 sequence (whole entry): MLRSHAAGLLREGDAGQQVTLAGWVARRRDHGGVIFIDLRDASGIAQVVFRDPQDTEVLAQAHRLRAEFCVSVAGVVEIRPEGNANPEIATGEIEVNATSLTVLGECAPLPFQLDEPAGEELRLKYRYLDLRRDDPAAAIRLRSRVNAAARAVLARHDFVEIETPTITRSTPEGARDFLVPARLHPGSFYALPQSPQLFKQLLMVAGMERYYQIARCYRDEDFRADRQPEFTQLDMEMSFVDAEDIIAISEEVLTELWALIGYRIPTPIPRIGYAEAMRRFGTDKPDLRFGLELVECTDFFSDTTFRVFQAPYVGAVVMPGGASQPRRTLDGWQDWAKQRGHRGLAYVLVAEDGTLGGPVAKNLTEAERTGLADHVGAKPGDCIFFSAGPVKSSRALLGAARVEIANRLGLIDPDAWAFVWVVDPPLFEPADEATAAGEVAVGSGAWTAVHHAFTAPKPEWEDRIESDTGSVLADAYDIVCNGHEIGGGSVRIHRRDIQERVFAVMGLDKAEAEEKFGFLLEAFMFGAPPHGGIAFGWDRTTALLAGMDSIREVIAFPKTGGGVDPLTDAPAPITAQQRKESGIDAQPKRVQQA
# [2] = biological target: Shiga toxin 2 (Escherichia coli O157:H7) (UniProt P09385+P09386); assay: E. coli 0.157:H7 Shiga Toxin SOP - stx2 screening assay; assay type: functional; design: scale not given: direction of the effect not stated beside the values; conditions: 30 µM
Compound,Percent Effect [1] [%],Percent Effect [2] [%]
c1cnc(NCc2noc3c2CN(CCN2CCCC2)CC3)nc1,1.46,-35.5
COCCN1C[C@@H]2CN(C(=O)[C@H]3CCCO3)C[C@@H]2C1=O,-1.41,-16.3
c1ccc(-c2ccc3nc(C4CCN(CC5CC5)CC4)nn3c2)cc1,1.41,-51.6
CCc1nc(NCCCOC)c2c(n1)c(C)nn2C,-8.39,-21.6
O=C1C(NCc2nnc3n2CCCC3)CCCN1c1cccc(F)c1 (stereo not given),0.344,-64.6
COCCNC(=O)[C@H]1CN(Cc2scnc2C)C[C@H]2OCC[C@@H]12,-3.26,0.32
COc1cccc(CCC2CCCN(C(=O)C3=NN(C)C(=O)CC3)C2)c1 (stereo not given),1.75,-7.25
CCN(Cc1cccc2c1OCO2)C(=O)Nc1ccncc1,-0.0463,-14.2
O=C(CCNC(=O)c1ccccc1)Nc1ccncc1,-1.89,-111
CN1CCN(c2ncc3c(=O)n(-c4cccc(F)c4)c(=O)[nH]c3n2)CC1,11.2,-20.7
Cc1cnn(CC2CCCCN2C(=O)c2cc(C(N)=O)cs2)c1 (stereo not given),-2.6,1.14
COc1ccc(CNC(=O)N(Cc2ccc(F)cc2F)C2CC2)cn1,-9.17,-13
COc1ccc(CN(C)Cc2nc3c(cnn3C)c(=O)[nH]2)cc1OC,-3.27,-8.89
COc1ccc(C(=O)N2CCC(Nc3ccc(C)nn3)CC2)c(F)c1,4.79,-6.61
CN(Cc1ccc(F)cc1)C(=O)NCC1(N2CCOCC2)CCSC1 (stereo not given),-1.08,-43.8
Cc1cnn(CC2CN(Cc3cccc(C(=O)N(C)C)c3)CCO2)c1 (stereo not given),2.43,-24.4
NCc1cnn(-c2ccccc2C(=O)NCCCn2ccnc2)c1,0.581,10.4
CC(=O)c1cccc(S(=O)(=O)N2CSCC2C(=O)NCC(F)(F)F)c1 (stereo not given),-1.82,-13.6
CC(O)CN1CCN(C(=O)c2cc3ccccc3[nH]c2=O)CC1 (stereo not given),-2.04,2.32
OC(CN1CCN(c2ncccn2)CC1)c1cccc(F)c1 (stereo not given),-3.26,-4.85
